Experiments:
Assay in all cases: PBM binding z-score (relative to random genomic background probes); higher = stronger binding; sequences stand for … in GC…GCGATTGACAGCGTAGAATGAAGG
[1] = system: RARb homodimer (NR concentration 270 nM)
Outline: (§1)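 On custom Agilent 4×180K arrays, double-stranded probes with 34-nt variable regions carried direct-repeat seeds, single-nucleotide variants, half-site ablations or random human genomic background. Ligand-free nuclear receptor dimers were applied for 1 h, and binding was read with antibodies against each partner (one per run). Binding z-scores come from regression-normalized fluorescence, with the random background probes as reference.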

[2] = system: RARg:RXRa (NR concentration 270 nM, RXRa partner concentration 90 nM)
Outline: as §1

[3] = system: RARg homodimer (NR concentration 270 nM)
Outline: as §1

[4] = system: RXRa DBDmut IVT, anti-RXR (DBD mutation: RXRa K156A/R161A, NR concentration 90 nM)
Outline: as §1

[5] = system: RXRa homodimer (NR concentration 180 nM)
Outline: as §1

[6] = system: THRa:RXRa (NR concentration 90 nM, RXRa partner concentration 90 nM)
Outline: as §1

[7] = system: THRa homodimer (NR concentration 90 nM)
Outline: as §1

[8] = system: VDR:RXRa (NR concentration 270 nM, RXRa partner concentration 90 nM)
Outline: as §1

[9] = system: VDR homodimer (NR concentration 270 nM)
Outline: as §1

Sequence | PBM binding z-score [1] | PBM binding z-score [2] | PBM binding z-score [3] | PBM binding z-score [4] | PBM binding z-score [5] | PBM binding z-score [6] | PBM binding z-score [7] | PBM binding z-score [8] | PBM binding z-score [9]
ATATGTAGATTAGGGTCATTCAGAAAGTAGGGAA | 3.09 | 3.47 | 2.29 | 2.09 | 4.53 | 3.9 | 2.95 | 4.06 | 3.14
CTCGAAAGGTCGTGCTCAGGTGAGTACACCAAAC | 2.93 | 5.5 | 4.41 | 2.36 | 5.63 | 4.01 | 1.21 | 3.6 | 2.52
CCGAGTAGGTTACGAGGTGGCATTCAGTGCGAAT | 0.473 | 0.479 | 0.466 | 0.226 | 0.697 | 0.837 | -0.2 | 0.516 | 0.0157
CGTCCAAGGTAAGAGAGGTCAGTGAATGCCGAGT | 3.65 | 2.87 | 3.04 | 0.742 | 2.46 | 2.91 | 1.13 | 4 | 1.93
CAAAATAGGTCAAGGTCAAAGTCGGTTTGTGCCA | 5.46 | 6.53 | 7.1 | 2.89 | 6.48 | 4.48 | 3.55 | 5.51 | 3.72
CGTCCAAGGTCAACGCTAGGTCAGTGAAAGCATT | 5.38 | 7.88 | 7.21 | 3.69 | 6.38 | 4.61 | 3.53 | 5.09 | 2.6
CCTTACAGGTCACGAGGTTATAGCACGACGAGCG | 4.51 | 6.3 | 6.12 | 2.77 | 6.64 | 3.98 | 1.85 | 5.04 | 2.48
CCGAGTAGGTTACGAGGGGACATTCAGTGCGAAT | 1.22 | 1.25 | 1.25 | 0.594 | 0.907 | 4.11 | 0.165 | 2.82 | 1.46
CGAACTAGGTCAAACGACAGTGAAAGGCGACGTA | 2.49 | 4.21 | 4.7 | 1.76 | 3.32 | 2.29 | 0.23 | 1.43 | 0.347
CCTACTGGGCCGAGGTCATTGATCAGTCAAAGCA | 3.3 | 4.27 | 3.11 | 1.96 | 4.68 | 3.52 | 2.67 | 4.12 | 4.32
CTATGTAGGTTAAGGGGGTCATTCAGTTTGAAAG | 3.93 | 5.34 | 4 | 2.56 | 6.26 | 3.95 | 2.19 | 7.57 | 4.98
CTATGTAGGTTAAGGGGGTCATTCATTTTGAAAG | 3.81 | 4.91 | 3.98 | 2.28 | 5.74 | 3.64 | 1.93 | 7.08 | 5.01
CAAAGTAGGTCAAGGTCAAAGTCGGTTTGTGCCA | 5.16 | 6.15 | 6.56 | 3.29 | 6 | 4.22 | 3.66 | 5.27 | 4.44
CCGAGTAGGTTACGAGGGGGCATTCACTGCGAAT | 2.02 | 3.01 | 2.43 | 1.06 | 1.98 | 3.81 | 0.568 | 4.98 | 2.51
CGAACTAGGTCAAAGCACAGTGAAAGGCGACGTA | 2.34 | 3.89 | 4.07 | 1.58 | 2.66 | 2.37 | 0.0185 | 1.2 | 0.261
CTATGTAGGTTAAGGGGGTCATTCAATTTGAAAG | 3.69 | 4.93 | 3.88 | 2.02 | 5.5 | 3.97 | 1.83 | 7.18 | 5.01
CTATGTAGGTTAAGGGGGTCCTTCAGTTTGAAAG | 1.5 | 1.79 | 1.26 | 0.924 | 1.49 | 2.17 | 0.899 | 3.98 | 1.49
CAAACTAGGTCACCAGGACAGTGAAGAGGTTGGA | 3.44 | 4.56 | 5.51 | 1.54 | 3.75 | 3.77 | 2 | 2.3 | 1.03
CCGAGTAGGTTACGAGGGGGCATTTAGTGCGAAT | 2.18 | 3.09 | 2.33 | 1.31 | 2.16 | 3.92 | 0.585 | 4.94 | 2.81
CTATGTAGGTTAAGGGGGTCAATCAGTTTGAAAG | 3.94 | 5.13 | 4.33 | 1.67 | 5.67 | 3.81 | 1.49 | 7.09 | 4.34
CCGAGTAGGTTACGAGGGGGCATTAAGTGCGAAT | 2.04 | 3.1 | 2.45 | 1.56 | 2.14 | 3.52 | 0.655 | 5.39 | 3.56
CGTCCAAGGTAAATGCTAGGTCAGTGAAAGCATT | 2.15 | 1.85 | 1.23 | 0.0865 | 0.316 | 2.53 | 1.11 | 0.355 | -0.194
CGTACTAGGTCACCAGGACAGTGAAGAGGTTGGA | 3.24 | 4.42 | 5.34 | 1.55 | 3.04 | 3.22 | 1.88 | 1.93 | 0.631
TCGAGTAGGTTATGGGGGCATTCAGGGATGAAGA | 2.17 | 2.62 | 1.29 | 1.84 | 2.1 | 3.99 | 1.84 | 3.34 | 2.57
GATTACGGGTCAAAGGTTATAGCATGAATAGAAT | 3.44 | 7.12 | 4.85 | 2.27 | 9.48 | 3.95 | 0.146 | 5.82 | 1.64
CCGAGTAAGTTACGAGGGGGCATTCAGTGCGAAT | 1.29 | 1.47 | 0.902 | 1.57 | 1.31 | 2.32 | 0.139 | 3.83 | 2.59

Sequence | PBM binding z-score [1] | PBM binding z-score [2] | PBM binding z-score [3] | PBM binding z-score [4] | PBM binding z-score [5] | PBM binding z-score [6] | PBM binding z-score [7] | PBM binding z-score [8] | PBM binding z-score [9]
CTATGTAGGTTAAGGGGGCCATTCAGTTTGAAAG | 1.71 | 2.17 | 1.78 | 1.21 | 1.73 | 2.02 | 0.914 | 4.74 | 1.98
GGAACGAGGGCATTCGAGTTGATAGCATGGCGAT | 0.687 | 0.932 | 1.3 | 3.13 | 0.756 | 3.03 | -0.775 | 3.76 | 2.78
ACTAGCAGGCCAAAGGTCACTCAAGATTAGTCCG | 4.87 | 6.14 | 5.41 | 0.861 | 6.31 | 3.6 | 0.91 | 4.05 | 1.58
TCTAGTTGGTCAAAGGTCAAACACTCGAAATGCG | 5.02 | 7.43 | 6.41 | 2.11 | 8.23 | 4.04 | 1.45 | 5.41 | 3.12
CCTACTGGGCGAAGGTCATTGATCAGTCAAAGCA | 3.08 | 3.7 | 2.52 | 0.409 | 2.97 | 2.2 | -0.298 | 2.18 | 1.33
CCGAGTGGGTTACGAGGGGGCATTCAGTGCGAAT | 1.94 | 2.95 | 2.18 | 1.09 | 1.75 | 3.72 | 0.652 | 5.13 | 3.43
CGAACTAGGTCACCAGGACAGTGGAGAGGTTGGA | 3.32 | 4.53 | 5.51 | 1.04 | 3.27 | 3.34 | 1.78 | 1.99 | 0.74
ATTTGTAGGTTAGGGTCATTCAGAAAGTAGGGAA | 3.88 | 4.4 | 3.72 | 2.82 | 5.6 | 4.17 | 3.71 | 4.81 | 4.56
CGAACTAGGTCAAAGAACAGTGAAAGGCGACGTA | 2.03 | 3.41 | 4.27 | 1.3 | 3 | 2.06 | 0.033 | 0.943 | 0.121
CCTTACGGGTCAGGAGGTTATAGCACGACGAGCG | 3.15 | 4.9 | 4.22 | -0.195 | 4.96 | 2.37 | 0.0139 | 3.14 | 0.418
TAGCCTAGGTCATGCGGGTCAGTATAGTGTCGGC | 4.27 | 4.91 | 4.9 | 1.07 | 4.2 | 3.75 | 1.35 | 5.81 | 2.26
CCCGCTAGGTCATGGTCAGCTAATCTACAGTATG | 3.38 | 4 | 4.55 | 1.57 | 3.06 | 3.21 | 1.91 | 1.69 | 0.379
CCGAGTAGGTTACGAGGGGGTATTCAGTGCGAAT | 1.15 | 1.98 | 1.63 | 0.847 | 1.17 | 2.6 | 0.46 | 2.95 | 1.11
CCAACTAGGTCACCAGGACAGTGAAGAGGTTGGA | 3.74 | 4.53 | 5.37 | 1.24 | 3.51 | 3.37 | 1.89 | 1.99 | 0.883
CGAACTAGGTCACCAGGTCAGTGAAGAGGTTGGA | 4.64 | 5.69 | 6.17 | 1.7 | 4.83 | 3.89 | 2.72 | 3.92 | 1.52
CCTAGTTGGTCAGGAAGTCACACACCGGATATGA | 1 | 0.765 | 0.857 | 0.171 | 0.568 | 0.226 | 0.522 | 0.604 | 0.457
AGAATGGGGTTATTAAGATCAGGGAATTGCGGTC | 1.53 | 1.85 | 0.796 | 2.11 | 3.5 | 2.6 | 1.56 | 4.05 | 2.41
CGTCCAAGGTCAGCAGGTCACTGAAAGCGACGTG | 5.25 | 7.24 | 7.65 | 2.86 | 6.51 | 4.32 | 2.37 | 4.5 | 1.88
CCTAGTTGGTCAGGGGGTCACACACCGGATATGA | 4.05 | 5.83 | 4.22 | 0.886 | 6.18 | 3.88 | 2.28 | 4.94 | 3.16
ATATGTAGGTTACATCCGGGTCTTTCAGGCTATG | 1.01 | 1.09 | 1.02 | 0.936 | 0.924 | 1.62 | 0.947 | 1.06 | 0.214
CAGACTAGGTCAAAGGTCAAAGTCGAGCCAACCA | 5.25 | 8.9 | 7.48 | 3.08 | 10.3 | 4.68 | 1.38 | 6.58 | 3.17
ACTAGTAGGCCAAGGGTCACTCAAGATTAGTCCG | 3.88 | 4.22 | 4.21 | 0.602 | 4.54 | 2.6 | 0.197 | 2.93 | 1.36
ACTATCAGGCCAAGGGTCACTCAAGATTAGTCCG | 3.89 | 4.3 | 3.73 | 1.23 | 4.05 | 3.35 | 0.937 | 3.13 | 1.45
CTATGTAGGTTATGGGGGTCATTCAGTTTGAAAG | 4.1 | 5.57 | 4.08 | 2.33 | 6.38 | 3.9 | 2.67 | 7.53 | 6.69
GCTGCTAGGTCGACTGATGGTCAGCTAAAGCTCG | 0.638 | 1.2 | 0.89 | 0.38 | 0.265 | 0.35 | -0.82 | -0.493 | -1
CCTACTGGGCCAAGCTCATTGATCAGTCAAAGCA | -0.235 | -0.314 | -0.109 | -0.384 | -0.732 | -0.704 | -0.701 | -0.667 | -0.851
